The panel holds about 83,000 compounds, 20% with a hit somewhere; the sample as a whole holds those more often.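 Single-dose data. Exposure time 48 hours. Values below 10 considered active.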 A number with no mark means an inactive call. Active and inactive are the calls of the source.
Test system: NCI-H322M lung
Assay: NCI-60 one-dose screen, 48 h (100 = growth as untreated, 0 = no growth, -100 = all killed)
Conditions: 10 µM unless noted
Experimental: Growth inhibition of the NCI-H322M human Non-Small Cell Lung tumor cell line is measured as a screen for anti-cancer activity. Cells are grown in 96 well plates and exposed to the test compound for 48 hours. Compounds are tested at a single concentration, which is 10^-5 M for most compounds. The reported endpoint is percent growth (GI% or GIPRCNT), where numbers from 0 - 100% represent growth inhibition, and numbers from -100% - 0 represent cell death. For example, a value of 40 represents 60% growth inhibition. A value of 0 means no net growth occurred over the course of the experiment. A value of -40 indicates 40% of cells at the beginning of the experiment died by the end of the experiment. A value of -100 means all cells are dead at the end of the experiment.
NCI-60 Human Tumor Cell Lines Screen was performed using the standard one-dose NCI protocol, which is described in more detail at https://dtp.cancer.gov/discovery_development/nci-60/default.htm.
Compounds with GIPRCNT values below 10 were considered active. Activity score was based on GIPRCNT using the following formula: […]
Score is 0 for GIPRCNT values of 100 or above, 50 for GIPRCNT values of 0, and 100 for GIPRCNT values of -100.

Question: O=C1CCC(N2C(=O)c3cccc(NCCCC4CCN(CCNC(=O)c5cc6c(o5)C(=O)c5ccccc5C6=O)CC4)c3C2=O)C(=O)N1 (stereo not given) was tested. Which growth did it give?
Answer: -98.8% (active)

Question: For CC(=O)Nc1ccc2c(c1)Cc1c(F)cccc1-2, which growth is on record?
Answer: 112%

Question: Which growth does the source give for COc1cc(C(=O)/C=C/c2c(-c3ccc(F)cc3)nc3ncccn23)cc(OC)c1OC here?
Answer: 69.9%

Question: Which growth does the source give for C/C(Cc1ccc(Cl)cc1)=C(/c1ccc(Cl)cc1)c1ccc(OCCN(C)C)cc1 here?
Answer: 91.2%

Question: With COc1ccc(C2CC(c3cnccn3)=NN2)cc1OC (stereo not given) as the molecule, how does the growth read?
Answer: 90.9%

Question: How did the growth turn out when Cc1nc(-c2ccccc2)cc2c(O)c(C(=O)N/N=C/c3ccc(N(C)C)cc3)[nH]c(=O)c12 was run?
Answer: 90.5%

Question: For COc1cc(-c2ccc(N=Nc3c(O)c(C(=O)Nc4ccccc4OC)cc4ccccc34)c(OC)c2)ccc1N=Nc1c(O)c(C(=O)Nc2ccccc2OC)cc2ccccc12, which growth is on record?
Answer: 86.8%

Question: With Cc1cc(N2CCCCC2)nc(N(CCNc2ccnc3cc(Cl)ccc23)Cc2ccccn2)n1 as the molecule, how does the growth read?
Answer: 68.8%

Question: Which growth does the source give for CCOC(=O)c1sc(-c2ccc(OS(=O)(=O)c3ccc(C(C)(C)C)cc3)c(C=O)c2)nc1C here?
Answer: 93.7%

Question: With COc1ccc(-n2nnc(C(=O)NCCc3c[nH]c4ccc(F)cc34)c2C)cc1 as the molecule, how does the growth read?
Answer: 101%

Question: Which growth does the source give for CCCc1nc2ccccn2c1Nc1ccc(C(=O)NO)cc1 here?
Answer: 97.4%

Question: For COC1=CC(c2ccc[nH]2)=N/C1=C\c1[nH]c(C)c(C(=O)OCCn2cc(CCC[C@@H]3Cc4cc(O)ccc4C4CC[C@]5(C)[C@@H](O)CC[C@H]5C43)nn2)c1C (stereo not given in full), which growth is on record?
Answer: 82%

Question: For COc1ccc(NC(=O)C(=O)c2c[nH]c3ccc(F)cc23)cc1, which growth is on record?
Answer: 73%

Question: Which growth does the source give for C=C1C(=O)O[C@H]2[C@H]1CC/C(COC(=O)/C=C\C(=O)NCc1ccc(Cn3c(=O)sn(CCCC)c3=O)cc1)=C\CC[C@@]1(C)O[C@@H]21 here?
Answer: 35.4%

Question: With CCOC(=O)C(O)C(O)(c1ccccc1)c1ccccc1 (stereo not given) as the molecule, how does the growth read?
Answer: 96.7%

Question: For COc1ccc(OC)c(C(=O)Nc2cccc(-c3cc(=O)c4ccccc4o3)c2)c1, which growth is on record?
Answer: 86.9%

Question: With CCCCCCCC/C=C\CCCCCCCC(=O)Oc1cccc2cccnc12 as the molecule, how does the growth read?
Answer: 97.6%

Question: C=C1C(=O)O[C@H]2[C@H]1CC/C(COC(=O)/C=C\C(=O)NCc1ccc(Cn3c(=O)sn(-c4ccc(OC)cc4)c3=O)cc1)=C\CC[C@@]1(C)O[C@@H]21 was tested. Which growth did it give?
Answer: 32.4%

Question: For CC(=O)Nc1ccc(C(=O)/C=C/c2ccccc2)cc1, which growth is on record?
Answer: 88.9%

Question: For Cc1cccc(-c2cc(O)c(C(=O)N3CCOCC3)s2)c1, which growth is on record?
Answer: 63.6%

Question: Which growth does the source give for N#Cc1c(N)nc2c(nnn2-c2cccc(Br)c2)c1N here?
Answer: 97.6%

Question: Which growth does the source give for O=C(NC1CCOCC1)c1ccc2c(c1)CN(c1ncc(Cc3cccc(-n4cccn4)c3)s1)CC2 here?
Answer: 87.8%

Question: How did the growth turn out when CC1(C)C(=O)/C(=C\c2cccnc2)C[C@]2(C)[C@H]3CC=C4[C@@H]5C[C@@](C)(C(=O)O)CC[C@]5(C)CC[C@@]4(C)[C@]3(C)CC[C@@H]12 was run?
Answer: 93.1%

Question: With N#Cc1c(NC(=O)c2cccc(C(F)(F)F)c2)sc2c1CCC(=O)C2 as the molecule, how does the growth read?
Answer: 66.1%

Question: With O=C1CSC(c2ccccc2Cl)N1c1nnc(Cn2cnnc2)o1 (stereo not given) as the molecule, how does the growth read?
Answer: 87.1%

Question: For CNC(=O)c1c(NC(=O)c2ccc(C(C)(C)C)cc2)sc2c1CCC(=O)C2, which growth is on record?
Answer: 35.4%

Question: How did the growth turn out when CN(C)CCC(O)(Cc1ccccc1)c1ccccc1 (stereo not given) was run?
Answer: 120%

Question: How did the growth turn out when O=C(O)c1ccccc1C(=O)Nc1ccc(Cl)cc1 was run?
Answer: 101%

Question: Which growth does the source give for Clc1ccc(-c2nc(NCCc3ccccc3)nc3c(NCCc4ccccc4)cnn23)cc1 here?
Answer: 73.7%

Question: With N#Cc1cnn2c(-c3ccc(Cl)cc3)nc(NC3CC3)nc12 as the molecule, how does the growth read?
Answer: 87.5%

Question: For CCCCOC(=O)c1ccc(NC(=O)C(C)N2CCOCC2)cc1 (stereo not given), which growth is on record?
Answer: 95.7%

Question: Which growth does the source give for CC(C)n1nc(C#Cc2cccc3cc(-c4cccc(C(F)(F)F)c4)ncc23)c2c(N)ncnc21 here?
Answer: 94.8%

Question: With C=C(C)[C@@H]1CC[C@]2(CNCCO)CC[C@]3(C)[C@H](CC[C@@H]4[C@@]5(C)CCC(N)[C@@](C)(CO)[C@@H]5CC[C@]43C)[C@@H]12 (stereo not given in full) as the molecule, how does the growth read?
Answer: 47.5%

Question: With COC(=O)/C(=C\c1ccc(OC)cc1)C(=O)N1c2ccccc2Sc2ccccc21 as the molecule, how does the growth read?
Answer: 83%

Question: Which growth does the source give for COc1ccc(/C(C)=C(\c2ccc(Cl)cc2)c2ccc(OCCN3CCCCCC3)cc2)cc1F here?
Answer: 83.3%

Question: For Cl.Fc1c[c-]c(-c2ccccn2)c(F)c1.[Pt].c1ccc([PH+](C[PH+](c2ccccc2)c2ccccc2)c2ccccc2)cc1, which growth is on record?
Answer: -98.3% (active)

Question: How did the growth turn out when CC(C)OC(=O)OCOP(=O)(OCOC(=O)OC(C)C)C1CCCN(O)C1=O (stereo not given) was run?
Answer: 32.8%

Question: For Nc1c(-c2nc3ccccc3c(=O)[nH]2)nnn1-c1ccc(Cl)cc1, which growth is on record?
Answer: 78.3%

Question: With N#Cc1cnn2c(-c3ccc(Cl)cc3)nc(NCCc3ccccc3)nc12 as the molecule, how does the growth read?
Answer: 83.5%

Question: O=C(CC12CC3CC(CC(C3)C1)C2)NCCOCCOCCOCCNC(=O)c1cc2c(o1)C(=O)c1ccccc1C2=O was tested. Which growth did it give?
Answer: -78.7% (active)
